High-throughput results: PubChem, several laboratories
rCAG RNA binder – binds r(CAG) RNA repeats; r(CAG) RNA repeat, TO-PRO-1 dye displacement fluorescence; AID 651821; hit rate 1.3% among 370,000; inhibition, % at 3 µM;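 active = inhibition above the plate cutoff, the mean of all test compounds on that plate plus 3 SD, cut at about 35% in these data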;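 note: higher means more dye released from RNA so lower well fluorescence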
LEDGF integ inh – blocks HIV-1 LEDGF/p75-dependent DNA integration; TR-FRET IN-LEDGF/p75 DNA integration, Eu/Cy5; inhibition, % at 3.7 µM; hit rate 0.64% among 370,000; AID 743269;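 active = inhibition above the screen-wide mean plus 3 SD, cut at about 13% in these data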;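 note: signal is the Cy5 over europium emission ratio at 671 and 618 nm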
MBD2 inh – blocks human MBD2 binding to methylated DNA. hit rate 0.31% among 370,000. inhibition, % at 4.4 µM. AID 686964. Q9UBB5. TR-FRET, MBD2 binding to methylated oligonucleotide; in the data active = inhibition above about 13%
Target sequence (Q9UBB5 whole entry, looked up): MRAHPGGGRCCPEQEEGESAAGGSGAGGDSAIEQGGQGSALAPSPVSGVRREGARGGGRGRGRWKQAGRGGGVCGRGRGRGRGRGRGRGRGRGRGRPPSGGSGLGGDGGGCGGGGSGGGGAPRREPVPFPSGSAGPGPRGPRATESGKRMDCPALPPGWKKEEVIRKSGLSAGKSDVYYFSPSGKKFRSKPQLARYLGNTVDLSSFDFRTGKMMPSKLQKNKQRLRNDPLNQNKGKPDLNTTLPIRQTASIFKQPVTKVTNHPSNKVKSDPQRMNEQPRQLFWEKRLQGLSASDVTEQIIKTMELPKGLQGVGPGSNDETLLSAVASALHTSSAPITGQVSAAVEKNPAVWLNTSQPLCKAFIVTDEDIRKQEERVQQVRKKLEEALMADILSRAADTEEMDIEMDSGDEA
PG9 binder – PG9 antibody binding by small molecule; TR-FRET gp120-PG9 antibody binding; AID 624416; inhibition, % at 6.7 µM; hit rate 0.43% among 360,000; in the data active = inhibition above about 8.5%
DNMT1 inh – DNMT1 (human) enzyme inhibition | P26358 | DNMT1 molecular beacon, Hinp1I cleavage, fluorescence | inhibition (reported as % activation of signal), % at 10 µM | hit rate 0.83% among 360,000 | AID 588458; in the data active = inhibition above about 50%
UHRF1 MBD2 ctr – UHRF1 methyl-DNA binding inhibition | UHRF1 binding to methylated oligo, TR-FRET | inhibition, % at 4.4 µM | hit rate 0.75% among 370,000 | AID 687016; in the data active = inhibition above about 21%;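 note: UHRF1 SRA domain binding a hemimethylated CpG hairpin DNA probe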
A number is an active result; i = inactive; nt = no result shown. In the library only some 3.5% were active in any assay of this set; here they are far more common.

SMILES	rCAG RNA binder	LEDGF integ inh	MBD2 inh	PG9 binder	DNMT1 inh	UHRF1 MBD2 ctr
CCN(CCn1cccn1)C(=O)c1cc(COc2cc(C)ccc2C)on1	i	i	i	i	i	30.7
O=C(COC(=O)[C@@H]1CCCN1C(=O)c1cccs1)Nc1cccc(Cl)c1	i	i	i	i	i	i
CCc1nc2c(OCC(=O)N3CCOCC3)cccn2c1N(C=O)Cc1ccccc1	i	i	i	i	i	i
COc1ccc2c(CC(=O)OCC(=O)Nc3ccc(C)cc3)coc2c1	i	i	i	i	i	i
O=C(Cc1c(F)cccc1Cl)NCC(=O)OCc1ccccc1	i	i	i	i	i	i
CCOC(=O)[C@]12CCC=C1N(Cc1ccccc1)C(=O)[C@H](CC(=O)NCCC(C)C)C2	i	i	i	i	nt	24
CCOC(=O)[C@@]12CCCC=C1N(CCc1ccc(Cl)cc1)C(=O)[C@H]2CC(=O)NCc1cccc2ccccc12	i	i	i	nt	nt	i
O=C(Nc1ccc2ccccc2c1)C1CC2CCC1C2 (stereo not given)	nt	i	i	nt	nt	i
COc1cc(OC)c(NC(=O)c2ccccc2F)cc1Cl	i	i	i	i	i	i
CCCCN(CCCC)C(=O)/C=C/c1cccc([N+](=O)[O-])c1	i	i	i	i	i	21.0
COc1cccc(CC2(CO)CCCN(Cc3ccc(CN4CCCCC4)s3)C2)c1 (stereo not given)	i	i	i	i	i	27
C#CCN(C)Cc1ccccc1	i	i	i	i	i	i
O=C(O)c1ccc(N2C(=O)/C(=C/c3ccc(-c4ccc([N+](=O)[O-])cc4)o3)C=C2c2ccccc2)cc1	nt	nt	nt	nt	80.9	nt
COc1ccc([C@H]2OC(=O)C[C@H]2C(=O)N2CCN(c3ccccc3C(F)(F)F)CC2)cc1OC	i	i	i	nt	nt	i
COc1ccc(-c2nc3ccc(Cl)cn3c2Cc2ccccc2C(F)(F)F)cc1OC	42.0	i	i	i	i	i
Nc1ccc(C(=O)OCC(=O)NC2CC2)cc1[N+](=O)[O-]	i	i	i	i	i	i
CC(C)(C)CN1CCC(Oc2cccc(C(=O)N3CCNC(=O)C3(C)C)c2)CC1	i	i	i	i	i	i
COc1ccc(/C=N/N=C2/NC(=O)C(CC(=O)O)S2)cc1OS(=O)(=O)c1ccccc1 (stereo not given)	i	i	i	i	i	i
O=C1C(Br)=Cc2cccc3cccc1c23	i	i	i	i	i	i
Cc1ccc2nc(-c3ccc(NS(=O)(=O)c4ccc(F)c(F)c4)cc3)sc2c1	75.5	i	i	i	i	i
CC(C)(C)CN1C(=O)C(=O)NC[C@@H]1CCCCN	i	i	i	i	i	i
CCOC(=O)N/N=C/c1cc(OC)c(O)c(OC)c1	i	i	i	i	i	i
O=C(O)CCc1ccc(-c2ccccc2)n1Cc1ccco1	i	18	i	i	i	i
CCOc1ccc(CCNC(=O)Nc2ccccc2C)cc1OCC	i	i	i	i	i	21
O=C(COc1ccccc1)NC(NC(=S)Nc1ccccc1C(=O)O)C(Cl)(Cl)Cl (stereo not given)	38.6	i	i	i	i	i
SMILES	rCAG RNA binder	LEDGF integ inh	MBD2 inh	PG9 binder	DNMT1 inh	UHRF1 MBD2 ctr
C/C(=N\OCc1ccc(C#N)cc1)c1ccccc1	i	i	i	i	i	70.6
O=C(N/N=C/c1ccsc1)c1cc(-c2ccncc2)nc2ccccc12	i	i	i	i	i	i
COc1ccc(NC(=O)N(C)C[C@H]2OCc3cnnn3CCCC(=O)N([C@H](C)CO)C[C@@H]2C)c(OC)c1	i	i	i	i	nt	i
COc1ccc(-c2nnc3sc(-c4cccs4)nn23)cc1OC	i	i	i	i	i	i
O=C(Cn1cc(CNC(=O)C2CCCCC2)nn1)Nc1cc(C(F)(F)F)ccc1Cl	i	i	i	i	i	i
CSC(=NCc1ccc(F)cc1)NS(=O)(=O)c1cccs1	i	i	i	i	i	41
CCn1nc(NS(=O)(=O)c2ccc(F)cc2)c2cc3cccc(C)c3nc21	62.7	i	i	i	i	i
Cc1ccccc1OCC(=O)NCCc1nc2ccccc2[nH]1	i	i	i	i	i	i
O=C(Nc1nnc(-c2ccccc2SCc2ccccc2)s1)Nc1ccccc1F	nt	nt	nt	nt	i	nt
C=CCN(CC#Cc1ccc(C(F)(F)F)cc1)Cc1ccc(OC)cc1OC	i	i	i	nt	nt	i
COc1cc(CC2COC(c3ccc(O)c(OC)c3)C2COC(C)=O)ccc1O (stereo not given)	i	14.3	i	i	63.2	i
Cc1cc2nc3c(=O)[nH]c(=O)[nH]c3nc2c([N+](=O)[O-])c1N	i	i	i	i	111	i
COc1ccc(NS(=O)(=O)c2cc(N=Nc3c(O)[nH]c(=O)[nH]c3=O)ccc2OC)cc1Br	i	i	i	i	i	i
CN(C)CCCN1C(=O)c2cccc3c([N+](=O)[O-])ccc(c23)C1=O	i	i	i	i	69	i
CC(C)NC(=O)c1ccc(CSCc2ccccc2Cl)o1	i	i	i	i	i	25
COc1cccc(CNC(=O)c2ccc(CS(=O)(=O)Cc3ccccc3C)o2)c1	i	i	i	i	i	24
CCOc1ccccc1CNC(=O)c1nn(C)c2c1CS(=O)(=O)c1ccccc1-2	i	i	i	i	i	26
S=C1Cc2ccccc2N1	44	i	i	i	83	i
CC(C)=CCC[C@@]1(C(=O)O)[C@@H]2C/C=C(\C)CC/C=C(\C)CC[C@H]1[C@]1(CC2)CO1	i	i	i	nt	nt	i
COc1ccccc1/C=C/C=N/n1c(C)nnc1C	i	i	i	i	i	67.9
Cc1onc(-c2ccccc2)c1C(=O)NCCc1ccc(S(N)(=O)=O)cc1	i	i	i	i	i	i
Cc1[nH]c2ccccc2c1C(=O)CSC(=S)N(C)C1CCCCC1	i	i	i	i	i	26.4
Cc1cc(C(=O)NCc2ccco2)c2ccccc2n1	i	i	i	i	i	i
O=C(Nc1c[nH]c(=O)[nH]c1=O)c1ccc2c(c1)C(=O)N(c1cccc([N+](=O)[O-])c1)C2=O	i	i	i	i	58.0	i
CN(c1ccc(F)cc1)S(=O)(=O)c1ccc(Cl)c(C(=O)OCC(=O)NC2CC2)c1	i	i	i	i	i	i
COc1ccc(S(=O)(=O)N(C(=O)c2ccco2)c2cc3sc(=O)oc3c3ccccc23)cc1	98	i	i	i	i	i
O=C(C[n+]1cc(-c2ccc(F)cc2)n2c1CCC2)Nc1nc(-c2ccccc2)cs1	i	i	i	i	i	44
CCOc1ccc(-n2ccc(=O)c(C(=O)Nc3ccc(S(=O)(=O)N4CCOCC4)cc3)n2)cc1	i	i	i	i	i	i
COc1nc(N)c(S(=O)(=O)c2ccccc2)cc1C#N	i	i	i	i	i	22.6
